Bioassay records as filed in PubChem.
Most compounds without a hit are left out; they make up all but 21% or so of the library.
Sm TGR inh: inhibitors of Schistosoma mansoni thioredoxin glutathione reductase; Q962Y6; purified TGR, DTNB reduction, TNB absorbance 405 nm; Potency, µM (titrated, usually from 114 µM), for inactives: at the highest dose activity change, negative = inhibition, hits mostly inhibitors; 360,000 tested, 3% active; also: potency is read from the fitted curve at half-maximal effect; % is scaled to controls: 0 for no effect and ±100 for the full control effect; nearly all actives have a fitted effect of over 60% in size
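TGR 20 nM + NADPH 100 uM (dispensed conc.), cpd preinc 15 min RT; start with NADPH (500 uM addition) then DTNB (15 mM addition). Kinetic TNB absorbance, 405 nm filter. Four-parameter Hill fit across titration.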
Pf growth 96h: inhibits malaria parasite growth, 96 h; P. falciparum luciferase reporter growth, 96 h; Potency, µM (doses to about 28.7 µM), for inactives: at the top dose activity change, negative = inhibition, most hits filed as inhibitors; 320,000 tested, 6.9% active; AID 504834; also: potency is read from the fitted curve at half-maximal effect; % is scaled to controls: 0 for no effect and ±100 for the full control effect
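Luminescence readout: decreased luciferase signal marks inhibited growth of reporter-expressing P. falciparum in infected red cells (2% hematocrit, 0.05% parasitemia final), exposed to compound two generations (96 h, 37 C, 5% CO2).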
Cycloheximide cs: counter-screen hit for Shiga toxin inhibitors, cycloheximide | max response, % | 300,000 tested, 12% active | AID 2314 | cell reporter, cycloheximide protein synthesis inhibition counterscreen; in the data active = max response mostly above about 13%, no sharp cut-off; inactive = mostly below about 14%; also: read at 38.3 µM for the half of the compounds with a filed dose; 0% is about no effect
Pf growth 48h: P. falciparum growth inhibition at 48 hours (one generation); Potency, µM (top dose mostly 28.7 µM), for the others: top-dose activity change, negative = inhibition, most hits filed as inhibitors; 310,000 tested, 5.9% active; P. falciparum luciferase growth in erythrocytes, 48 h; also: potency is read from the fitted curve at half-maximal effect; % is scaled to controls: 0 for no effect and ±100 for the full control effect
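A one-generation exposure of luciferase-tagged malaria parasites in RPMI 1640/Albumax erythrocyte culture, 37 C and 5% CO2. Inhibition is inferred from decreased luminescence after adding detection reagent.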
Shiga inhibitor: blocks Shiga toxin action in Vero cells; 290,000 tested, 9.2% active; inhibition, % at 38.7 µM; Vero cells, Shiga toxin protein synthesis inhibition reporter; in the data active = inhibition mostly above about 28%, no sharp cut-off; inactive = mostly below about 43%; also: 0% is about no effect
NS1 function inh: influenza NS1 inhibition; Potency, µM (titrated, usually from 46.1 µM), for the others: at the highest dose activity, positive = more growth; 270,000 tested, 0.4% active; AID 2326; calls by dose curve; also: potency is read from the fitted curve at half-maximal effect; actives are rising curves; nearly all actives have a fitted effect of over 50% in size
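Compounds were scored for reversing the slow growth caused by influenza A NS1 in S. cerevisiae, measured by optical density at 600 nm. Assay medium contained 2% galactose at pH 6.0; NS1-free yeast of the same strain were the positive control.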
Numbers without * were called inactive; ? = inconclusive; . = not tested or not shown. Unless noted, calls follow the shape of the dose curve; as a rule, active = well fitted curve in the direction sought with a large enough effect; inconclusive = small, poorly fitted or top-dose-only effect, or another doubt; inactive = no such curve, though single readings can be large; an effect the other way counts as inactive or inconclusive.

SMILES	Sm TGR inh	Pf growth 96h	Cycloheximide cs	Pf growth 48h	Shiga inhibitor	NS1 function inh
Cc1cccc(OCC(=O)Nc2nnc(S(=O)(=O)N3CCCCC3)s2)c1	2.4%	7.38µM*	-2.7	18.6%	-7.2	18.4%
O=C(Cc1ccccc1)c1ccc2c(c1)OCCO2	.	-0.2%	43.4*	54.6%	87.4*	-2.9%
Cc1ccc(NC(=S)NCCSc2ccc(Cl)cc2)cc1	-15.6%	?	-2.4	11.7µM*	26.6	.
CCCOC(=O)c1ccc(NC(=O)CCC(=O)OCC)cc1	0.8%	?	28.8*	7.4%	78.5*	-89.5%
Cc1ccc(NC(=S)NCc2ccc(Cl)cc2)c(OC(F)F)c1	-24.3%	4.15µM*	0.5	?	-11.1	-37.3%
CCc1ccc(S(=O)(=O)c2cn(CC(=O)Nc3cccc(C)c3)c3ccc(Cl)cc3c2=O)cc1	0.5%	.	.	.	.	.
NC(=O)CSc1nnc(-c2cnccn2)n1Cc1ccco1	?	27.3%	7.3	6.8%	-5.2	0.8%
COc1ccc(CC(=O)NC(=S)Nc2ccc(S(N)(=O)=O)cc2)cc1	-34.0%	-3.1%	1.8	-1.5%	-8.9	8.1%
COc1cc2c(cc1OC)CN(C(=O)/C=C/c1cccc([N+](=O)[O-])c1)CC2	-0.1%	-18.9%	5.4	-15.5%	-8.9	-19.8%
CN(CCO)c1cc(NCCCN2CCC(Cc3ccccc3)CC2)c2nonc2c1[N+](=O)[O-]	-1.7%	-6.8%	10.2	10.4µM*	-2.5	.
Cc1ccc(Oc2ccc(Cl)cc2NC(=O)c2cnccn2)cc1	-0.7%	.	5.0	?	19.0	0.1%
CCCCNc1nc2c(S(=O)(=O)c3ccc(C)cc3)nnn2c2ccsc12	-1.8%	.	.	.	.	.
COc1ccccc1C(=O)COC(=O)COc1cccc2c1OC(C)(C)C2	11.5%	?	52.2*	116.3%	84.8*	-71.5%
CC(Oc1ccc(Cl)cc1Cl)C(=O)N/N=C1\CCCc2ccccc21 (centres undefined)	3.9%	.	1.4	6.3%	-16.2	2.8%
CCOC(=O)[C@H]1[C@H]2COc3ccc(Cl)cc3[C@@H]2N2C(=O)c3ccc(Cl)cc3NC(=O)[C@@]12C	-0.3%	13.1µM*	.	10.4µM*	.	.
N#C/C(=C(/O)c1cc2ccccc2o1)c1nc2ccccc2s1	-2.7%	164.8%	12.6	48.5%	13.0	-22.6%
O=C(c1ccc2[nH]c3c(c2c1)CCCC3)N1CCN(c2ccc(F)cc2)CC1	-6.0%	-20.1%	-2.8	-12.8%	-10.2	13.7%
Cc1ccc2c(=O)c(C(=O)c3cccc(Cl)c3)cn(CC(=O)NC3CCCCC3)c2n1	-2.4%	.	.	.	.	.
Brc1ccc(CN2C3=NCCCN3c3ccccc32)cc1	-1.5%	130.6%	-6.8	11.7µM*	-12.5	-7.3%
CSc1ccccc1NC(=O)c1ccc(C)o1	-5.2%	?	19.8*	36.3%	50.6*	?
Cc1[nH]n(-c2ccccc2)c(=O)c1/C=N/N(c1ccccc1)c1ccccc1	0.0%	-19.7%	-4.9	?	19.2	10.3%
COc1ccc(OC)c(CCNc2nc3cc(OC)c(OC)cc3c3nc(-c4cccnc4)nn23)c1	-1.8%	.	.	.	.	.
N#CC(C(=O)Nc1ccccc1)=C1CCCCC1	-11.6%	24.5%	14.8*	19.4%	15.8	15.0%
O=C(Nc1nnc(-c2ccccc2)s1)c1ccc(F)cc1	-1.4%	-7.3%	9.4	92.6%	33.8	.
Cc1ccccc1CCN(C(=O)Cn1nnc2ccccc21)C(C(=O)NC(C)(C)C)c1ccsc1 (centres undefined)	0.1%	1.17µM*	10.8	?	-4.7	3.9%
SMILES	Sm TGR inh	Pf growth 96h	Cycloheximide cs	Pf growth 48h	Shiga inhibitor	NS1 function inh
O=C(Nc1ccccc1-c1nc2ccccc2s1)c1ccco1	43.8%	3.9%	38.6*	1.2%	105.9*	-4.6%
Cc1cc(=O)[nH]c2nnc(SCc3ccc(F)cc3)n12	1.1%	.	.	.	.	.
O=C(Nc1ccc(NC(=O)C2CC2)nc1)c1cccnc1	15.2%	0.0%	8.2	62.3%	13.0	-3.1%
COc1ccccc1C(=O)Nc1ccc2c(c1)nc(CCNC(=O)c1ccccc1)n2C	21.7%	?	21.8	?	21.0	4.3%
COc1ccc2c(c1)-c1ccccc1S(=O)(=O)N2C(C)=O	-18.7%	11.7µM*	-3.5	-12.1%	-17.5	-86.1%
CC[C@H](C)[C@@H](C(=O)N1CCNCC1)n1cc([C@@H](N)CO)nn1	-4.9%	65.6%	-1.9	1.5%	-3.6	-0.9%
O=C(CSc1nnc(-c2ccccn2)n1Cc1ccco1)c1ccc(Cl)cc1	20µM*	.	-2.6	-29.3%	-10.9	-3.4%
Cc1ccc(CC2C(=O)N(c3ncccn3)C(=O)C2C)cc1 (centres undefined)	-0.3%	0.828µM*	-4.2	.	-10.5	5.5%
O=C(CN1CCc2ccccc2C1)Nc1ccc(OC(F)(F)F)cc1	-9.3%	-0.7%	-3.3	36.1%	5.7	1.4%
COCCn1c(-c2ccco2)nc2nc3ccccc3nc21	7.2%	-10.4%	11.0	-3.9%	25.5	-13.3%
COc1cc(/C=C/[N+](=O)[O-])ccc1OCc1cccc(C(=O)O)c1	.	10.9%	83.2*	42.5%	131.3*	-0.6%
COc1cc(-c2cc(=O)c3ccccc3o2)ccc1O	-3.8%	99.6%	37.2*	54.3%	61.3*	-31.3%
Cc1ccc(Nc2nc3ccc(Cl)cc3n3cnnc23)cc1F	2.8%	?	-1.7	10.4µM*	-6.6	-3.7%
Cc1ccc(NC(=S)C2=C(O)c3sccc3N(C)S2(=O)=O)cc1	-4.8%	.	18.5*	-29.7%	31.2	-2.5%
O=C(Nc1ccc(Cl)c(C(F)(F)F)c1)C1CCCN(S(=O)(=O)c2cnc[nH]2)C1 (centres undefined)	-24.3%	10.4µM*	1.8	?	-8.6	-8.2%
c1ccc(-c2ccc(Oc3cc(N4CCOCC4)nc(-c4ccccc4)n3)cc2)cc1	-0.9%	-62.6%	-1.1	?	26.5	-0.8%
